Assay results published in PubChem BioAssay (NCATS).

Test: High-throughput drug toxicity screening in the BPDCN cell line Gen2.2 (AID 1224824)
Details: Gen2.2 BPDCN cells; at 45.8 µM (top of the series) unless noted
Description: Blastic plasmacytoid dendritic cell neoplasm (BPDCN) is a rare, aggressive and largely incurable hematologic malignancy originating from plasmacytoid dendritic cells (pDCs). Although an initial response to chemotherapy is common, BPDCN prognosis is extremely poor and most patients relapse with drug-resistant disease leading to a median overall survival of ~1 year after diagnosis. To explore novel potential therapeutic strategies in BPDCN, we performed a high-throughput drug toxicity screening in BPDCN cell liens, using of a library of 1,912 small molecules, enriched for compounds that are either approved or in early stages of development for cancer therapy.
A total of 500 exponentially growing Gen2.2 cells were seeded per well in 5 uL of media (RPMI + Glutamine, without phenol red plus10% FBS and 1X Pen/Strep) into 1536-well solid white high base tissue culture treated Greiner One Bio Plates (789173-F), using a multidrop combi dispenser and a small sterile cassette. Compounds and controls totaling 23nL per well (negative control DMSO and positive control 9.2 uM Bortezomib-final) were immediately added to the plates using a 1536 head pin tool from Kalypsys. The plates were then covered with stainless steel gasket lids from Kalypsys and incubated for 48 hours at 37C under 95% relative humidity with 5% CO2. After 48 hours, the plates were removed and allowed to reach room temperature before 3 uL of Cell Titer Glo reagent (Promega) were added using an Aurora Flying Reagent Dispenser Bioraptor. The plates were then spun at 1000 rpms to remove bubbles and incubated for 15 minutes at room temperature before reading on a ViewLux using a luminescent filter with a 10 second exposure. The relative luciferase units were used to calculated percent activity using DMSO as 100% and Bortezomib as 0%.

Question: For `C[C@]12CC[C@H]3[C@@H](CC[C@@]45O[C@H]4C(O)=C(C#N)C[C@]35C)[C@H]1CC[C@H]2O`, which cell viability, % of control (lower = more cytotoxic) is on record?
Answer: 28.9%

Question: With `CN1C(=O)CCS(=O)(=O)C1c1ccc(Cl)cc1` (stereo not drawn) as the compound, how does the cell viability, % of control (lower = more cytotoxic) read?
Answer: 143%

Question: Which cell viability, % of control (lower = more cytotoxic) does the source give for `CC(C)C[C@H](CN)CC(=O)O` here?
Answer: 401%

Question: With `CCC1(c2ccc(N)cc2)CCC(=O)NC1=O` (stereo not drawn) as the compound, how does the cell viability, % of control (lower = more cytotoxic) read?
Answer: 153%

Question: Which cell viability, % of control (lower = more cytotoxic) does the source give for `O=P1(N(CCCl)CCCl)NCCCO1` (stereo not drawn) here?
Answer: 17%

Question: Which cell viability, % of control (lower = more cytotoxic) does the source give for `C[C@]12CCC(=O)C=C1CC[C@@H]1[C@H]3CC[C@](C)(O)[C@@]3(C)CC[C@@H]12` here?
Answer: 95.2% [at 92.2 µM]

Question: Which cell viability, % of control (lower = more cytotoxic) does the source give for `CC(C)c1cccc(C(C)C)c1O` here?
Answer: 123%

Question: With `COc1cc(OC)c(OC)cc1C=O` as the compound, how does the cell viability, % of control (lower = more cytotoxic) read?
Answer: 98.9%

Question: For `CN1C(=O)COc2c(C(=O)NC3CN4CCC3CC4)cc(Cl)cc21` (stereo not drawn), which cell viability, % of control (lower = more cytotoxic) is on record?
Answer: 212%

Question: For `C[C@](O)(CS(=O)(=O)c1ccc(F)cc1)C(=O)Nc1ccc(C#N)c(C(F)(F)F)c1`, which cell viability, % of control (lower = more cytotoxic) is on record?
Answer: 14%

Question: Which cell viability, % of control (lower = more cytotoxic) does the source give for `C[C@]12CC[C@@H]3c4ccc(OC(=O)N(CCCl)CCCl)cc4CC[C@H]3[C@@H]1CC[C@@H]2OP(=O)(O)O` here?
Answer: 99.3%

Question: For `CC(NC(C)(C)C)C(=O)c1cccc(Cl)c1` (stereo not drawn), which cell viability, % of control (lower = more cytotoxic) is on record?
Answer: 145%

Question: Which cell viability, % of control (lower = more cytotoxic) does the source give for `O=C(O)CCCc1ccc(N(CCCl)CCCl)cc1` here?
Answer: 84.6%
